# Results taken from PubChem BioAssay (NCATS).
# Results filed as inconclusive are left out. Where a call stands in place of a potency, no number is given. Calls of active or inactive are those of the source. Calls follow the shape of the full dose curve; tested in HEK293 reporter line.
# Assay: qHTS for Inhibitors of the Functional Ribonucleoprotein Complex (vRNP) of Lassa (LASV) Arenavirus: Viability assay - alamar blue signal for LASV Primary Screen (AID 1347083)
# Settings: cell viability, alamar blue fluorescence (LASV minigenome counter-screen); series mostly up to 57.5 µM
# Also: nearly all actives have a fitted effect of over 80% in size.
row,SMILES,Potency
1,C=CCn1c(=O)n([C@@H]2O[C@H](CO)[C@@H](O)[C@H]2O)c2nc(N)[nH]c(=O)c21,inactive
2,CC1COc2c(N3CCN(C)CC3)c(F)cc3c(=O)c(C(=O)O)cn1c23 (stereo not given),inactive
3,Cc1cc(=O)oc2cc(O[C@@H]3SC[C@@H](O)[C@H](O)[C@H]3O)ccc12,inactive
4,CN(C)CCOC(=O)COc1ccc(Cl)cc1,inactive
5,CC(=O)OCC(=O)[C@@]1(O)CC[C@H]2[C@@H]3CCC4=CC(=O)C=C[C@]4(C)[C@@]3(F)[C@@H](O)C[C@@]21C,inactive
6,CC(=O)Oc1cccc2c1C(=O)c1c(OC(C)=O)cc(C(=O)O)cc1C2=O,inactive
7,O=C(CCOCCOCCOCCOCCC(=O)Nc1c(I)cc(I)c(C(=O)O)c1I)Nc1c(I)cc(I)c(C(=O)O)c1I,inactive
8,Nc1ncnc(Nc2ccccc2)n1,inactive
9,O=C(O)CCCCC1CCSS1 (stereo not given),inactive
10,O=C(Oc1ccccc1)c1ccccc1O,inactive
11,CNCC(O)c1ccc(O)c(O)c1 (stereo not given),inactive
12,CCOc1cc(CC(=O)N[C@@H](CC(C)C)c2ccccc2N2CCCCC2)ccc1C(=O)O,inactive
13,C/C=C/C=N/NC(=O)c1ccncc1,inactive
14,CCCC(=O)Nc1ccc(O)c(C(C)=O)c1,inactive
15,c1ccc2sc(SSc3nc4ccccc4s3)nc2c1,inactive
16,NCCCCCC(=O)O,inactive
17,CC(C)(C(=O)c1cccnc1)c1cccnc1,inactive
18,CCC1(C)CC(=O)NC1=O (stereo not given),inactive
19,COc1ccc(C2C(=O)c3ccccc3C2=O)cc1,inactive

# Assay: qHTS for Inhibitors of the Functional Ribonucleoprotein Complex (vRNP) of Lymphocytic Choriomeningitis Arenaviruses (LCMV): Viability assay - alamar blue signal for LCMV Primary Screen (AID 1347085)
# Settings: alamar blue viability counter-screen, LCMV vRNP screen cells; series mostly up to 57.5 µM
row,SMILES,Potency
1,O=C(OCCN1CCOCC1)c1cccnc1Nc1cccc(C(F)(F)F)c1,inactive
2,O=C(O)/C=C\C(=O)O,inactive
3,CC(N=C(NC#N)Nc1ccncc1)C(C)(C)C (stereo not given),inactive
4,C[N+]1(C)[C@@H]2CC(OC(=O)[C@H](CO)c3ccccc3)C[C@H]1[C@@H]1O[C@@H]12 (stereo not given in full),inactive
5,COc1ccc(O)cc1,inactive
6,O=C1OC(CN2CCOCC2)CN1/N=C/c1ccc([N+](=O)[O-])o1 (stereo not given),inactive
7,COc1cc(C)c(Cc2cnc(N)nc2N)cc1OC,inactive
8,CC(=O)Nc1ccc(C(=O)O)cc1,inactive
9,CC(CSC(=O)c1ccccc1)C(=O)N1C[C@@H](Sc2ccccc2)C[C@H]1C(=O)O (stereo not given in full),inactive
10,NC(=O)NS(=O)(=O)c1ccc(Cl)cc1,inactive
11,OCCN1CCN(CC/C=C2/c3ccccc3Sc3ccc(C(F)(F)F)cc32)CC1,inactive
12,CN(C)C(=O)Oc1ccc[n+](C)c1,inactive
13,CCCNC(C)C(=O)Nc1ccccc1C (stereo not given),inactive
14,O=[N+]([O-])c1cncn1CCN1CCOCC1,inactive
15,Cc1cc(OI)c(C(C)C)cc1-c1cc(C(C)C)c(OI)cc1C,inactive
16,CC(=O)O[C@]1(C(C)=O)CC[C@H]2[C@@H]3C[C@H](C)C4=CC(=O)CC[C@]4(C)[C@H]3CC[C@@]21C,inactive
17,CC(=O)CC(c1ccccc1)c1c(O)c2ccccc2oc1=O (stereo not given),inactive
18,O=C1CCCc2c(O)cccc21,inactive

row,SMILES,Potency
1,CN=C(NC#N)Nc1ccc(C2=NNC(=O)CC2C)cc1 (stereo not given),inactive
2,O=C(OCc1ccccc1)c1ccccc1,inactive
3,CC(O)CCCCn1c(=O)c2c(ncn2C)n(C)c1=O (stereo not given),inactive
4,C=CCn1c(=O)n([C@@H]2O[C@H](CO)[C@@H](O)[C@H]2O)c2nc(N)[nH]c(=O)c21,inactive
5,CC1COc2c(N3CCN(C)CC3)c(F)cc3c(=O)c(C(=O)O)cn1c23 (stereo not given),inactive
6,Cc1cc(=O)oc2cc(O[C@@H]3SC[C@@H](O)[C@H](O)[C@H]3O)ccc12,inactive
7,CN(C)CCOC(=O)COc1ccc(Cl)cc1,inactive
8,CC(=O)OCC(=O)[C@@]1(O)CC[C@H]2[C@@H]3CCC4=CC(=O)C=C[C@]4(C)[C@@]3(F)[C@@H](O)C[C@@]21C,inactive
9,CC(=O)Oc1cccc2c1C(=O)c1c(OC(C)=O)cc(C(=O)O)cc1C2=O,inactive
10,O=C(CCOCCOCCOCCOCCC(=O)Nc1c(I)cc(I)c(C(=O)O)c1I)Nc1c(I)cc(I)c(C(=O)O)c1I,inactive
11,Nc1ncnc(Nc2ccccc2)n1,inactive
12,O=C(O)CCCCC1CCSS1 (stereo not given),inactive
13,O=C(Oc1ccccc1)c1ccccc1O,inactive
14,CNCC(O)c1ccc(O)c(O)c1 (stereo not given),inactive
15,CCOc1cc(CC(=O)N[C@@H](CC(C)C)c2ccccc2N2CCCCC2)ccc1C(=O)O,inactive
16,C/C=C/C=N/NC(=O)c1ccncc1,inactive
17,CCCC(=O)Nc1ccc(O)c(C(C)=O)c1,inactive
18,c1ccc2sc(SSc3nc4ccccc4s3)nc2c1,inactive
